# Reference: the supplement of paper PMC11732987, “Enantioselective OTUD7B fragment discovery through chemoproteomics screening and high-throughput optimisation” (Communications Chemistry, 2025)
# A number with no mark means an inactive call.
# Assays:
# Assay in all cases: log2 ratio of Biotin-Ahx-Ub-VS probe labelling (fragment/DMSO); higher = less target engagement (more negative = stronger competition), active = hit call of the paper (q ≤ 0.05, log2 ratio ≤ -1)
# Conditions in all cases: compound concentration: 200 uM; treatment time: 3 h
# UniProt O00507 = biological target: UniProt O00507
# UniProt O00507, sequence (O00507 whole entry, the tested form may be a part): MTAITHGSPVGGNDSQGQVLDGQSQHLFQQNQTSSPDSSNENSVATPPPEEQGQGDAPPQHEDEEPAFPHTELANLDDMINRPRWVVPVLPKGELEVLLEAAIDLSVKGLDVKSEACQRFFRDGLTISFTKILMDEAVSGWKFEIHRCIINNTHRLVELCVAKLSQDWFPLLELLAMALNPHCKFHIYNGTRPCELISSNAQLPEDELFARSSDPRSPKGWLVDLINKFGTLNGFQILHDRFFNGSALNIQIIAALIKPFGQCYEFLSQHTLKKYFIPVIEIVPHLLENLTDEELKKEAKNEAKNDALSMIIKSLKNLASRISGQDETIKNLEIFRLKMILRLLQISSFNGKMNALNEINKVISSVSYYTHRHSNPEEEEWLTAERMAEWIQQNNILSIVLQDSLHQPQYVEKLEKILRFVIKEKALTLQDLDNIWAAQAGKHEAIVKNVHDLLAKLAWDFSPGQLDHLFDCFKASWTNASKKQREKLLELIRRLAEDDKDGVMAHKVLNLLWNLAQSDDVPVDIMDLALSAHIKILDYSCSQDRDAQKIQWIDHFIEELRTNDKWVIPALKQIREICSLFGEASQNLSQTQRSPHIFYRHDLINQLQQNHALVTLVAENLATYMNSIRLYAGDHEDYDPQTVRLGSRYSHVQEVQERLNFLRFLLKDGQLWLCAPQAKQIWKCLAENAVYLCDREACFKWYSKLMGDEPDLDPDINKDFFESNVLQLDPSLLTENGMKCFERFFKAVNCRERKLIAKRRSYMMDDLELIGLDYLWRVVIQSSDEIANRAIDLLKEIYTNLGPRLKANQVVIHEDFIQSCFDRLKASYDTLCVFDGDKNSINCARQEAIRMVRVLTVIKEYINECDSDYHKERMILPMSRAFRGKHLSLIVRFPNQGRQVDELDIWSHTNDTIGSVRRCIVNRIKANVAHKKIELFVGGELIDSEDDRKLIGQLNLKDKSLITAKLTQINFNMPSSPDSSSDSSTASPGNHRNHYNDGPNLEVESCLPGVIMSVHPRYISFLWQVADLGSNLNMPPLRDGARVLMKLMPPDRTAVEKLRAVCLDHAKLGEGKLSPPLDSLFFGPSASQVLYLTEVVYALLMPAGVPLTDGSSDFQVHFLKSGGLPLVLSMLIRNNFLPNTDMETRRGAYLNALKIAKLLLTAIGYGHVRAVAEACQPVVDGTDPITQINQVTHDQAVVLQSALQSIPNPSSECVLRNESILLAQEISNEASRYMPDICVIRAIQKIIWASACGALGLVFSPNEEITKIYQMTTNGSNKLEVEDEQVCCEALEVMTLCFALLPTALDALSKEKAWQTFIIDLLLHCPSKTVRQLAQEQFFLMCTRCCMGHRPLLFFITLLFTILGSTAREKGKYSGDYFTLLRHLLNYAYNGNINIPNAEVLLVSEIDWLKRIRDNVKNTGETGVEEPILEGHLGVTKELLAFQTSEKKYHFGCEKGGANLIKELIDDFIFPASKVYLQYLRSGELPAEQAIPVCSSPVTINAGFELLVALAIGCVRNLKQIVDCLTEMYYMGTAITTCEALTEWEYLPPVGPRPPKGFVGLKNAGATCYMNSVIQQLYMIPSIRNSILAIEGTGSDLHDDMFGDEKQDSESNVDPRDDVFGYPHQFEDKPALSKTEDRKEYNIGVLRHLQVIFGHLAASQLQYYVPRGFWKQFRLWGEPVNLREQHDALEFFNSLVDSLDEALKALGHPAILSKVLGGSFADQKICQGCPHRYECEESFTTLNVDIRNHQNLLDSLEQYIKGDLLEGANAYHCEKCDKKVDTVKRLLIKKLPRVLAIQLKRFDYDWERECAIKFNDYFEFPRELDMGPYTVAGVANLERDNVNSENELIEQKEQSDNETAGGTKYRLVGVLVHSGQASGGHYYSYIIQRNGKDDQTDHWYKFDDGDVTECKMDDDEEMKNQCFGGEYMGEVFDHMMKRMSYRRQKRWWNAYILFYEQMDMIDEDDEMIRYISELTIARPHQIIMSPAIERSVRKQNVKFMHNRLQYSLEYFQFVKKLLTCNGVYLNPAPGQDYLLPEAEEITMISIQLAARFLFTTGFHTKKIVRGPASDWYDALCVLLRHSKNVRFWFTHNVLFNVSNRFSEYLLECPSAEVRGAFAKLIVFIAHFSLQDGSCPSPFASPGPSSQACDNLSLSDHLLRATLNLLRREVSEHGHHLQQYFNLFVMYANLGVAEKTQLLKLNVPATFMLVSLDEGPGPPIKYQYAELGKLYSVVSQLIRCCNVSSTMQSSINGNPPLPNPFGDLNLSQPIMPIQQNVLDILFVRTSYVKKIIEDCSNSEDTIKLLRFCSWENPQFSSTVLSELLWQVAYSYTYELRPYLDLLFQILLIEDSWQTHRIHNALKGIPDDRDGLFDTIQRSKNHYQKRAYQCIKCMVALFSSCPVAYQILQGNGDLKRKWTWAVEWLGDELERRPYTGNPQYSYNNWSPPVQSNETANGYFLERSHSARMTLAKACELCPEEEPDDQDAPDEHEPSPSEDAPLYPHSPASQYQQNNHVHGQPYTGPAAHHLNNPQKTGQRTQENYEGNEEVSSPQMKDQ
# Summary of the method: (§1)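 HEK293T lysate (495 µg per sample, in Tris/CHAPS/IGEPAL buffer with protease inhibitors) was exposed in triplicate for 3 h to fragment at 200 µM or to vehicle, then to Biotin-Ahx-Ub-VS at 0.5 µM final for 1 h. Labelled DUBs were enriched on NeutrAvidin, digested with LysC and trypsin, and analysed by diaPASEF LC-MS/MS. Spectronaut label-free quantities were normalised to the global median, and values are average log2 ratios of fragment over vehicle from an unpaired t-test. Only proteins with ≥2 unique peptides were used.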
# UniProt P51784 = biological target: UniProt P51784
# UniProt P51784, sequence (P51784 whole entry): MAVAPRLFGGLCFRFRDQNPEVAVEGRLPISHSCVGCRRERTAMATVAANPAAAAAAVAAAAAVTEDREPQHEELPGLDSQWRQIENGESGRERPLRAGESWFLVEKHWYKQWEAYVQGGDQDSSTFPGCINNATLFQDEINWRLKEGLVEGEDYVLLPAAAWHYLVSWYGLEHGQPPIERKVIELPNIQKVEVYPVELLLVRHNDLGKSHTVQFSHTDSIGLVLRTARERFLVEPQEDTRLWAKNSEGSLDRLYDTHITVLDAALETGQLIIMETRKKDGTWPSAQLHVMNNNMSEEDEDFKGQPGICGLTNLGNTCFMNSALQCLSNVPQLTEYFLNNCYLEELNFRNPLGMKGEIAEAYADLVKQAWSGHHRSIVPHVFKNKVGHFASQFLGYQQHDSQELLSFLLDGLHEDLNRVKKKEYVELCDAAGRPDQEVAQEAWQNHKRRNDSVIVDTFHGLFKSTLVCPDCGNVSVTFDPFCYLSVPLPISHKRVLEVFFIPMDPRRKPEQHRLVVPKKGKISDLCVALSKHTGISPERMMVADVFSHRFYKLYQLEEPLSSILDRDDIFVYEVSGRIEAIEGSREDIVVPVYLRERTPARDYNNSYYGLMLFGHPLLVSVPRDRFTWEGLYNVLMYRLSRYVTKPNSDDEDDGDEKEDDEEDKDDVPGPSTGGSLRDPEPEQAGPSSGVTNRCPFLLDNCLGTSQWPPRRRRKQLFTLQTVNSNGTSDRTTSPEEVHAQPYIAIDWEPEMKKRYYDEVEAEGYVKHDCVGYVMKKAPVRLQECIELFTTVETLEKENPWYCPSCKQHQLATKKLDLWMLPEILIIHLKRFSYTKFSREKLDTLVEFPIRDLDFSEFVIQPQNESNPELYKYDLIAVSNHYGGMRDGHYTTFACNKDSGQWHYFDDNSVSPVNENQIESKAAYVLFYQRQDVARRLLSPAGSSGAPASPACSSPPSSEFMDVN
# Summary of the method: as §1
# UniProt Q5T2D3 = biological target: T1, UniProt Q5T2D3
# T1 sequence (whole entry): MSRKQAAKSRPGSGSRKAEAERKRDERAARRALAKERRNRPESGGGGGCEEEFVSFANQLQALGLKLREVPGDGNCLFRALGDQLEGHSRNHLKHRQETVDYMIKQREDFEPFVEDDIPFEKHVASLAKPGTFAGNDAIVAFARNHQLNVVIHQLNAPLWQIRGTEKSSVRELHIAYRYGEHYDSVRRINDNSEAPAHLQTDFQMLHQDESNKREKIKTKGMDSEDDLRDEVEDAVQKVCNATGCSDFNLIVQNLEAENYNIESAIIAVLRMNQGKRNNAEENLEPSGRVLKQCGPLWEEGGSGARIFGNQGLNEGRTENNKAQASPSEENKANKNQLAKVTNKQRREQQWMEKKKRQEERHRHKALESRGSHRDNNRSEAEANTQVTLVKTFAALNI
# Summary of the method: as §1
# UniProt Q8TE49 = biological target: T2, UniProt Q8TE49
# T2 sequence (whole entry): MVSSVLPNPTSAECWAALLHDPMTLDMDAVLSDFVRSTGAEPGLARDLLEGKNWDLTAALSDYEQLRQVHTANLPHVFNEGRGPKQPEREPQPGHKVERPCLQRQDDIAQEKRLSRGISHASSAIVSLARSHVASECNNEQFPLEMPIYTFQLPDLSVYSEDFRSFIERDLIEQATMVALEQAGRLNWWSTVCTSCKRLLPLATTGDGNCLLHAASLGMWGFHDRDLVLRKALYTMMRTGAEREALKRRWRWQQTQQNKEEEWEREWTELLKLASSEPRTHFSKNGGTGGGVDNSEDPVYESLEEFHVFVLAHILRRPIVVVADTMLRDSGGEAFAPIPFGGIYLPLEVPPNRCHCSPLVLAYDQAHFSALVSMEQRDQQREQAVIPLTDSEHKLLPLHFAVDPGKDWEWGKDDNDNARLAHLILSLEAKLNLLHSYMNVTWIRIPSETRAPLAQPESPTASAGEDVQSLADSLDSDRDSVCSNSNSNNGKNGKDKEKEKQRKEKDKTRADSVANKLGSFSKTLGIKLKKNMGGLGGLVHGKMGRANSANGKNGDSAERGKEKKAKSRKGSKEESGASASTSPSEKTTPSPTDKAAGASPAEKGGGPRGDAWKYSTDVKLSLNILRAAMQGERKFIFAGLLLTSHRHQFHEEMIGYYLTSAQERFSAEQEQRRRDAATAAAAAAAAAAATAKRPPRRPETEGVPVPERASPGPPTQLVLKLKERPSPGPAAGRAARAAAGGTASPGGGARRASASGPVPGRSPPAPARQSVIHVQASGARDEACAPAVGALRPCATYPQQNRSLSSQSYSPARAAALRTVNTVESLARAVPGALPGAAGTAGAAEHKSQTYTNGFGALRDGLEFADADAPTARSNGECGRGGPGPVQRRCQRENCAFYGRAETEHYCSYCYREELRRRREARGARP
# Summary of the method: as §1
# UniProt Q9P2H5 = biological target: T3, UniProt Q9P2H5
# T3 sequence (whole entry): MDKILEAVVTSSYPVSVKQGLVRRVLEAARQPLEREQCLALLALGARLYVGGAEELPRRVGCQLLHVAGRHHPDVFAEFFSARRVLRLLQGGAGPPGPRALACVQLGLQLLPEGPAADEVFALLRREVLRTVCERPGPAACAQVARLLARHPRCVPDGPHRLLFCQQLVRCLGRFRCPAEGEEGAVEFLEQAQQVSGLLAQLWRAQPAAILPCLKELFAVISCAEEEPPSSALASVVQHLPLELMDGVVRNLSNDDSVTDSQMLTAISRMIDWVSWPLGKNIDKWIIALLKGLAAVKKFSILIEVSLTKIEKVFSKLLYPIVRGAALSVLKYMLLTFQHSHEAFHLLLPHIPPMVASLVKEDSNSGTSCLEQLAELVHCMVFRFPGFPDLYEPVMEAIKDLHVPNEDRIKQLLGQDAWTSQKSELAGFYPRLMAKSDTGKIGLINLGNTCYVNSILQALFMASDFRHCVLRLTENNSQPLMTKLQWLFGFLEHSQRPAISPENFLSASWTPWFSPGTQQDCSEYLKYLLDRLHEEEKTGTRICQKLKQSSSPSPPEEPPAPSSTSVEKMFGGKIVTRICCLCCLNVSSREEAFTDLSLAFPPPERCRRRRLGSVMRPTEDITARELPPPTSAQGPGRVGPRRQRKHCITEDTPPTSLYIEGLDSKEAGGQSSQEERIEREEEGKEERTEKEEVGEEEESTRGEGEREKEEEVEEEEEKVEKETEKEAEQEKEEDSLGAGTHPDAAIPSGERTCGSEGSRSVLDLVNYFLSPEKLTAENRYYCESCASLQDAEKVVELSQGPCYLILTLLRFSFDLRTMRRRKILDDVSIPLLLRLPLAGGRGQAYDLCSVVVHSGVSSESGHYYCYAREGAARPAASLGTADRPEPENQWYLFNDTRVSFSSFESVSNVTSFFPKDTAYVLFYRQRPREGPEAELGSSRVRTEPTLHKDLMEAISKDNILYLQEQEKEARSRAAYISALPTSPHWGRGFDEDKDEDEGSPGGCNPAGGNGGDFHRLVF
# Summary of the method: as §1
# UniProt Q9UGI0 = biological target: T4, UniProt Q9UGI0
# T4 sequence (whole entry): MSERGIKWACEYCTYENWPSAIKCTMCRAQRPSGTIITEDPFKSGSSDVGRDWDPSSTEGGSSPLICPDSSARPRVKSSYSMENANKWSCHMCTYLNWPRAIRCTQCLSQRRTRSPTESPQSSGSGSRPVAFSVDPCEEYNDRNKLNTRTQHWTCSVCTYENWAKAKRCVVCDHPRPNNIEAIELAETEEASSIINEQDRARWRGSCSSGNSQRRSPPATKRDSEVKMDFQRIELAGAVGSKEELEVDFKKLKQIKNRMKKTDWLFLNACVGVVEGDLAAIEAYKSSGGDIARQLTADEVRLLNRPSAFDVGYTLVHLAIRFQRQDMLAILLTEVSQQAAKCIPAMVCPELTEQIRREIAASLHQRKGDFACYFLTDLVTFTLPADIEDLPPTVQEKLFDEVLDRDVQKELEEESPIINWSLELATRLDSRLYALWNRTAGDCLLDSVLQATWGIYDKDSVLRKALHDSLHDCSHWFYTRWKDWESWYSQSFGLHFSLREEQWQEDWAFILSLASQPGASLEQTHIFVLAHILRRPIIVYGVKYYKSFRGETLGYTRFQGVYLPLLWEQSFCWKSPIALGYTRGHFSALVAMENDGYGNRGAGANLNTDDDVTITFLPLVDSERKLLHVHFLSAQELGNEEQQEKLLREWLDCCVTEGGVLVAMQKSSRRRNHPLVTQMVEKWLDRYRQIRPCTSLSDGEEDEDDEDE
# Summary of the method: as §1
# YOD1 = biological target: T5, YOD1 (UniProt Q5VVQ6)
# T5 sequence (whole entry): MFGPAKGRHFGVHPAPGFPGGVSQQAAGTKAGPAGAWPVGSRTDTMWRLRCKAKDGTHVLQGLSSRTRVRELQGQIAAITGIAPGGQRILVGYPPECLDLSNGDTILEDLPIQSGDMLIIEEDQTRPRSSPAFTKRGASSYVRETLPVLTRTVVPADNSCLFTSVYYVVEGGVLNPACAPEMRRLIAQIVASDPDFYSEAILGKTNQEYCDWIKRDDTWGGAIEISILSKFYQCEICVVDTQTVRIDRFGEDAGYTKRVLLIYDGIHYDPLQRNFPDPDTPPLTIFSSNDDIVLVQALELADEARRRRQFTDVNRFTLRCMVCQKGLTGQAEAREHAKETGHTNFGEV
# Summary of the method: as §1
SMILES,log2 ratio of Biotin-Ahx-Ub-VS probe labelling (UniProt O00507),log2 ratio of Biotin-Ahx-Ub-VS probe labelling (UniProt P51784),log2 ratio of Biotin-Ahx-Ub-VS probe labelling (UniProt Q5T2D3),log2 ratio of Biotin-Ahx-Ub-VS probe labelling (UniProt Q8TE49),log2 ratio of Biotin-Ahx-Ub-VS probe labelling (UniProt Q9P2H5),log2 ratio of Biotin-Ahx-Ub-VS probe labelling (UniProt Q9UGI0),log2 ratio of Biotin-Ahx-Ub-VS probe labelling (YOD1)
Cc1ccc(CNC(=O)CCl)nc1C.Cl,-0.661,0.353,-0.0639,-0.343,0.102,-0.161,-0.259
CC(C)n1nccc1NC(=O)CCl,-0.0553,0.033,-0.201,-1.34 (active),-0.152,-0.9,0.0661
O=C(CCl)N1CCCCC12CCOCC2,-0.561,-0.343,-0.414,-0.444,-0.444,-0.517,-0.518
Cc1cc(C2CCCN2C(=O)CCl)nn1C.Cl (stereo not given),-0.0169,-0.386,-0.106,-0.432,-0.247,0.115,-0.199
O=C(CCl)N1CCc2nc[nH]c2C1c1ccc(Cl)cc1 (stereo not given),-0.893,0.194,-0.0219,-1.15 (active),-0.000874,-1.05 (active),-0.117
